This passage reports Potency and activity change, negative = cytotoxicity results from PubChem BioAssay (NCATS).

Common to all, as to assay: Primary qHTS to identify gynecologic anti-cancer compounds using libraries of approved drugs and bioactive compounds (AID 1345084); also: nearly all actives have a fitted effect of over 55% in size
(In general: qHTS replaces the single test concentration by a dilution series.)

For one assay, the system named is C33A. To be noted: Gynecologic cancer cell panel viability, ATPlite luminescence, 48 h; series mostly up to 57.5 µM. Put shortly:
(§1)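 In this quantitative HTS, cell killing is estimated from loss of ATP-dependent luciferase light. Cells see five compound concentrations over a 48 h exposure.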
Background: In ATP-based viability assays light output follows the ATP content of the culture.

In another assay the test system is CAOV3. To be noted: Gynecologic cancer cell panel viability, ATPlite luminescence, 48 h; series mostly up to 57.5 µM. In short, it runs like this:
as §1

For a further assay, the system named is CASKI. To be noted: Gynecologic cancer cell panel viability, ATPlite luminescence, 48 h; series mostly up to 57.5 µM. In short, it runs like this: as §1
In the next assay the test system is Es-2. The conditions noted are these: Gynecologic cancer cell panel viability, ATPlite luminescence, 48 h; series mostly up to 57.5 µM. In short, it runs like this:
as §1

The subject of a further assay is HeLa. The conditions noted are these: Gynecologic cancer cell panel viability, ATPlite luminescence, 48 h; series mostly up to 57.5 µM. In short, it runs like this: as §1
A further assay relates to Hek293T. The conditions noted are these: Gynecologic cancer cell panel viability, ATPlite luminescence, 48 h, control line for the selectivity index; series mostly up to 57.5 µM. In short, it runs like this:
as §1

Another assay concerns JEG-3. To be noted: Gynecologic cancer cell panel viability, ATPlite luminescence, 48 h; series mostly up to 57.5 µM. Put shortly:
as §1

A further assay has as its system OV90. The conditions noted are these: Gynecologic cancer cell panel viability, ATPlite luminescence, 48 h; series mostly up to 57.5 µM. In short, it runs like this:
as §1

The subject of another assay is PA-1. To be noted: Gynecologic cancer cell panel viability, ATPlite luminescence, 48 h; series mostly up to 57.5 µM. Put shortly:
as §1

The next assay concerns SKOV3. The conditions noted are these: Gynecologic cancer cell panel viability, ATPlite luminescence, 48 h; series mostly up to 57.5 µM. In short, it runs like this:
as §1

The test system of another assay is Tov-21-G. The conditions noted are these: Gynecologic cancer cell panel viability, ATPlite luminescence, 48 h; series mostly up to 57.5 µM. Put shortly: as §1
The next assay has as its system Tov112D. To be noted: Gynecologic cancer cell panel viability, ATPlite luminescence, 48 h; series mostly up to 57.5 µM. Put shortly:
as §1

Inconclusive results are not listed. Unmarked numbers belong to inactive results. Active and inactive are the calls of the source. Calls follow the shape of the dose curve; as a rule, active = well fitted cell-killing curve with a large enough effect; inconclusive = small, poorly fitted or top-dose-only effect, or effect the other way; inactive = flat fitted curve, though single readings scatter.
% is scaled to controls: 0 for no effect and ±100 for the full control effect; potency is read from the fitted curve at half-maximal effect.

For the compound `CC(C)CC1NC(=O)C(C)NC(=O)C(CC(C)C)OC(=O)CCCNC1=O` (centres undefined), the Potency result in the assay on C33A, in the assay on CAOV3, in the assay on CASKI, in the assay with Es-2, with HeLa and in the assay with Hek293T was “inactive” throughout. For the same compound, the Potency entry with JEG-3, in the assay with OV90, in the assay with PA-1, in the assay with SKOV3, in the assay on Tov-21-G and in the assay with Tov112D was “inactive” in each case.
On to `COc1cc(C(=O)O)ccc1OC1OC(CO)C(O)C(O)C1O` (centres undefined), for which the Potency entry with C33A, with CAOV3, in the assay on CASKI, with Es-2, with HeLa and in the assay on Hek293T was “inactive” in each case. Moreover, the Potency entry in the assay with JEG-3, in the assay on OV90, in the assay with PA-1, in the assay with SKOV3, with Tov-21-G and in the assay with Tov112D was “inactive” throughout.
As for `CCc1cc(CN2CC(C(=O)O)C2)sc1-c1noc(-c2ccc(Oc3ccccc3)cc2)n1`, the Potency result with C33A, in the assay on CAOV3, in the assay on CASKI, in the assay on Es-2, in the assay with HeLa and in the assay with Hek293T was “inactive” each time. Also, the Potency entry with JEG-3, in the assay on OV90, with PA-1, in the assay on SKOV3, in the assay with Tov-21-G and with Tov112D was “inactive” each time.
Consider `COC(=O)c1cc(OC)c(O[C@@H]2O[C@@H](C)[C@H](O)[C@@H](O)[C@H]2O)c(OC)c1`, for which the Potency result in the assay with C33A, in the assay on CAOV3, with CASKI, in the assay with Es-2, with HeLa and in the assay with Hek293T was “inactive” throughout. The Potency result in the assay with JEG-3, with OV90, in the assay with PA-1, in the assay on SKOV3, in the assay with Tov-21-G and in the assay with Tov112D was “inactive” in each case.
As for `CC1(C)CCCC2(C)C1CC(=O)C13CC(CCC12)C(O)(CO)C3` (centres undefined), the Potency entry with C33A, with CAOV3, in the assay on CASKI, in the assay on HeLa, in the assay on Hek293T and in the assay on JEG-3 was “inactive” each time. For the same compound, the Potency entry in the assay on OV90, with PA-1, with SKOV3, in the assay with Tov-21-G and with Tov112D was “inactive” in each case. For the same compound, in the assay on Es-2, the Potency is 4.47 µM (active).
For `C[C@@H]1O[C@@H](O[C@H]2[C@H](O[C@H]3CC[C@@]4(C)C(CC[C@]5(C)C4C=C[C@]46OC[C@@]7(CCC(C)(C)C[C@H]74)[C@@H](O)C[C@]65C)[C@]3(C)CO)O[C@H](CO)[C@@H](O)[C@@H]2O[C@@H]2O[C@H](CO)[C@@H](O[C@@H]3O[C@@H](C)[C@H](O)[C@@H](O)[C@H]3O)[C@H](O)[C@H]2O)[C@H](O)[C@H](O)[C@H]1O` (some centres undefined), the activity change, negative = cytotoxicity in the assay on C33A is -24.9% [at 11.6 µM]; in the assay with CAOV3 it was -6.89% [at 11.6 µM]; in the assay on CASKI it was -6.58% [at 11.6 µM]; with Es-2 it was -4.56% [at 11.6 µM]; in the assay on HeLa, -11.4% [at 11.6 µM]; with Hek293T, -7.26% [at 11.6 µM]. The activity change, negative = cytotoxicity was -0.552% [at 11.6 µM] in the assay on JEG-3; -28.6% [at 11.6 µM] in the assay on OV90; -23.2% [at 11.6 µM] in the assay on PA-1; -29.1% [at 11.6 µM] with SKOV3; -25.6% [at 11.6 µM] in the assay on Tov-21-G; -4.43% [at 11.6 µM] with Tov112D.
For the compound `CN1CCc2nc(C(=O)N[C@@H]3C[C@@H](C(=O)N(C)C)CC[C@@H]3NC(=O)C(=O)Nc3ccc(Cl)cn3)sc2C1`, the Potency result in the assay with C33A, in the assay with CAOV3, in the assay on CASKI, in the assay on Es-2, in the assay with HeLa and in the assay on Hek293T was “inactive” in each case. Moreover, the Potency entry with JEG-3, in the assay on OV90, in the assay on PA-1, in the assay on SKOV3, in the assay on Tov-21-G and in the assay with Tov112D was “inactive” each time.
For the compound `CCOC(=O)CCN(C(=O)c1ccc2c(c1)nc(CNc1ccc(C(=N)N)cc1)n2C)c1ccccn1`, the Potency entry with C33A, in the assay on CAOV3, in the assay on CASKI, in the assay with Es-2, in the assay on HeLa and in the assay with Hek293T was “inactive” each time. Moreover, the Potency result in the assay on JEG-3, with OV90, with PA-1, with SKOV3, in the assay on Tov-21-G and in the assay on Tov112D was “inactive” throughout.
Consider `C=C1C[C@]23C[C@H]1CC[C@H]2[C@]1(C)CCC[C@@](C)(C(=O)O)[C@H]1[C@@H]3C(=O)O`, for which the Potency entry with C33A, in the assay with CAOV3, in the assay with CASKI, in the assay on Es-2, with HeLa and in the assay with Hek293T was “inactive” throughout. Also, the Potency result in the assay with JEG-3, in the assay with OV90, in the assay with PA-1, with SKOV3, in the assay on Tov-21-G and with Tov112D was “inactive” throughout.
For `CC1=C(C(=O)O)/C(=C/CO[C@@H]2O[C@H](COC(=O)/C=C/c3ccc(O)cc3)[C@@H](O)[C@H](O)[C@H]2O)C(O)C1` (some centres undefined), the Potency result with C33A, with CAOV3, in the assay with CASKI, in the assay on Es-2, in the assay with HeLa and with Hek293T was “inactive” each time. Also, the Potency result in the assay with JEG-3, in the assay with OV90, in the assay with PA-1, in the assay with SKOV3, in the assay on Tov-21-G and in the assay on Tov112D was “inactive” each time.
Take `CC[C@@H](O)C[C@@H]1C(C)=C[C@@H]2CCCC[C@@H]2[C@@]1(C)C(=O)O`: the Potency result in the assay with C33A, with CAOV3, with CASKI, in the assay with Es-2, with HeLa and in the assay with Hek293T was “inactive” in each case. Also, the Potency result with JEG-3, in the assay on OV90, in the assay on PA-1, with SKOV3, with Tov-21-G and in the assay on Tov112D was “inactive” in each case.
As to `CC(=O)OC1C(O)C2C(C)C3=CC(=O)OC3(O)CC2C2(C)CCCC(C)(CO)C12` (centres undefined), the Potency entry in the assay with C33A, with CAOV3, in the assay with CASKI, in the assay on Es-2, with HeLa and with Hek293T was “inactive” in each case. Further, the Potency result in the assay on JEG-3, in the assay on OV90, with PA-1, in the assay on SKOV3, in the assay with Tov-21-G and in the assay on Tov112D was “inactive” in each case.
Turning to `CCC(Nc1ncnc2nc[nH]c12)c1nc2cccc(F)c2c(=O)n1-c1ccccc1` (centres undefined), the Potency entry in the assay on C33A, in the assay on CAOV3, with CASKI, with Es-2, with HeLa and with Hek293T was “inactive” throughout. In addition, the Potency entry in the assay with JEG-3, in the assay on OV90, with PA-1, with SKOV3, with Tov-21-G and in the assay on Tov112D was “inactive” each time.
`COc1ccc2cc(C(C)C(=O)Oc3ccc(C(N)=S)cc3)ccc2c1` (centres undefined): the Potency entry in the assay on C33A, in the assay with CAOV3, in the assay with CASKI, in the assay with Es-2, in the assay with HeLa and with Hek293T was “inactive” each time. Besides, the Potency entry in the assay on JEG-3, in the assay on OV90, in the assay with PA-1, in the assay with SKOV3, in the assay on Tov-21-G and in the assay on Tov112D was “inactive” in each case.
`CC1OC(OC2C(CO)OC(OCC3OC(OC(=O)C45CCC(C)(C)CC4C4=CCC6C7(C)CCC(OC8OC(CO)C(O)C(OC9OC(CO)C(O)C(O)C9O)C8O)C(C)(C)C7CCC6(C)C4(C)CC5)C(O)C(O)C3O)C(O)C2O)C(O)C(O)C1OC1OC(CO)C(O)C(O)C1O` (centres undefined): the activity change, negative = cytotoxicity was -0.229% [at 6.55 µM] in the assay on C33A; -14.1% [at 6.55 µM] in the assay on CAOV3; 8.74% [at 6.55 µM] in the assay with CASKI; 5.26% [at 6.55 µM] in the assay with Es-2; 3.66% [at 6.55 µM] with HeLa; 13.1% [at 6.55 µM] in the assay on Hek293T. Also, the activity change, negative = cytotoxicity was 7.02% [at 6.55 µM] in the assay with JEG-3; 6.18% [at 6.55 µM] in the assay on OV90; 2.62% [at 6.55 µM] in the assay on PA-1; 13.6% [at 6.55 µM] in the assay on SKOV3; 3.67% [at 6.55 µM] in the assay on Tov-21-G; -6.51% [at 6.55 µM] in the assay on Tov112D.
Turning to `CC1CCC2(CO)C(C(=O)O)=CCCC2C1(C)CCc1ccoc1` (centres undefined), the Potency entry in the assay on C33A, with CAOV3, in the assay with CASKI, with Es-2, in the assay on HeLa and in the assay with Hek293T was “inactive” in each case. Moreover, the Potency result in the assay on JEG-3, with OV90, in the assay on PA-1, in the assay on SKOV3, in the assay with Tov-21-G and with Tov112D was “inactive” each time.
Turning to `C/C=C/C=C/[C@@H]1O[C@](O)([C@H](CC)C(=O)NC/C=C/C=C(\C)[C@@H](OC)[C@@H](C)C2OC(/C=C/C=C/C=C(\C)C(=O)c3c(O)cc[nH]c3=O)[C@H](O)[C@@H]2O)[C@H](O)[C@H](O)C1(C)C` (some centres undefined), the Potency entry in the assay on C33A, in the assay on CAOV3, in the assay on CASKI, in the assay with Es-2, with HeLa and in the assay with Hek293T was “inactive” each time. For the same compound, the Potency entry with JEG-3, in the assay with OV90, with PA-1, in the assay with SKOV3, in the assay on Tov-21-G and with Tov112D was “inactive” throughout.
